The results in this text go back to paper PMC7862700, “An all-to-all approach to the identification of sequence-specific readers for epigenetic DNA modifications on cytosine”.

Common to all, as to assay: DAPPL (digital affinity profiling via proximity ligation, sequencing); 10 mM Tris-HCl pH 7.5, 50 mM NaCl, 1 mM DTT, 4% glycerol, room temperature, 30 min; GST-TFs on glutathione beads, 16-mer random dsDNA library, 0.1% formaldehyde crosslink after washing; high values mean tight binding
One assay deals with T1, FEV (Homo sapiens, UniProt Q99581 1-238).
T1 sequence: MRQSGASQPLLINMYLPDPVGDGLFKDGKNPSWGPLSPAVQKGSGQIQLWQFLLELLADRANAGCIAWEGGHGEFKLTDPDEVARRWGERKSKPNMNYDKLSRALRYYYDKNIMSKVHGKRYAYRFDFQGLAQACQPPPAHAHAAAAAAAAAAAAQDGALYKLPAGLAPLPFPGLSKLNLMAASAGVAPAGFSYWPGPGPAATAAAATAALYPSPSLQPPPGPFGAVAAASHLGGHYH
The following applies: protein: recombinant; tags: N-terminal GST; dsDNA, one strand shown. The method in brief: (§1)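 In yeast, human transcription factors were expressed with a GST fusion, then pulled down on glutathione beads and given DNA barcodes. Pooled with a tag-only sample, they were exposed to 200 nmole of a 16-mer random double-stranded DNA library (Tris/NaCl/DTT/glycerol buffer, room temperature, 30 min), washed, crosslinked with 0.1% formaldehyde, proximity-ligated using BsaI/T4 ligase for 1 h at 37 °C, PCR-amplified and read on an Illumina NextSeq500. Each hexamer's frequency of reads for a factor, divided by the matching frequency for the tag-only sample, gives the binding signal.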

The target in another assay is ETV5 (Homo sapiens, UniProt P41161 1-510). The following applies: protein: recombinant; tags: N-terminal GST; dsDNA, one strand shown. A digest of the protocol:
as §1

The target of another assay is HSF1 (Homo sapiens, UniProt Q00613 1-529). The following applies: protein: recombinant; tags: N-terminal GST; chain copies: 3; dsDNA, one strand shown. The method in brief:
as §1

For the next assay, the target named is T2, SPIC (Homo sapiens, UniProt Q8N5J4 1-248).
T2 sequence: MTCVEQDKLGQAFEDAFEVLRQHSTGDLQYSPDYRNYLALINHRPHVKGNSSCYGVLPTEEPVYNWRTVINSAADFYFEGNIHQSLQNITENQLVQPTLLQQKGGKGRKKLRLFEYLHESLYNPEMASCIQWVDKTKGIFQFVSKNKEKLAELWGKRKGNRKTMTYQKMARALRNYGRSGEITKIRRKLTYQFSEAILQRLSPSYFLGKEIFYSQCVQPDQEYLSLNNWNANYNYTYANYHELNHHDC
The following applies: protein: recombinant; tags: N-terminal GST; dsDNA, one strand shown. The method in brief:
as §1

The target of the next assay is ELF4 (Homo sapiens, UniProt Q99607 1-663). As to conditions: protein: recombinant; tags: N-terminal GST; dsDNA, one strand shown. A digest of the protocol: as §1
The target of the next assay is T3, ELK4 (Homo sapiens, UniProt P28324-2 1-405).
T3 sequence: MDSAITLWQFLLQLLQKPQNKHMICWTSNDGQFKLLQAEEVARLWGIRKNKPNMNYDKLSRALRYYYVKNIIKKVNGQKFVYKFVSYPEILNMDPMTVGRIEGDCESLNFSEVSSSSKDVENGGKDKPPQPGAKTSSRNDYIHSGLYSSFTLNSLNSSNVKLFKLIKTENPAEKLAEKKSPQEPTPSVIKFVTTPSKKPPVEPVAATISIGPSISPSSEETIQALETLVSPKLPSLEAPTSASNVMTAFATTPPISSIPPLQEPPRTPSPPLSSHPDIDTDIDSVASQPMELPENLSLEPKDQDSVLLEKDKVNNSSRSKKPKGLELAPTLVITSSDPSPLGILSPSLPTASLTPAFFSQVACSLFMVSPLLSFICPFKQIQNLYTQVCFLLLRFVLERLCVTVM
As to conditions: protein: recombinant; tags: N-terminal GST; dsDNA, one strand shown. The method in brief: as §1

The target in a further assay is T4, ETV2 (Homo sapiens, UniProt O00321 1-342).
T4 sequence: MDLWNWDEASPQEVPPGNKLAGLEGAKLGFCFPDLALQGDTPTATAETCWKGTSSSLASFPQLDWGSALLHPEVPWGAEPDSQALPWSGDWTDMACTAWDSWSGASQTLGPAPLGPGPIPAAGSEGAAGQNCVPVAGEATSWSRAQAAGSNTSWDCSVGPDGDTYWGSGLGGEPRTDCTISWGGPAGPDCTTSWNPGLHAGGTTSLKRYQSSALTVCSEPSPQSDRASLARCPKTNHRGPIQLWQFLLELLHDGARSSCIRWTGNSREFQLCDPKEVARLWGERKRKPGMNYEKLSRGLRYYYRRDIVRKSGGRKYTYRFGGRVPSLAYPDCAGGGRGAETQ
As to conditions: protein: recombinant; tags: N-terminal GST; dsDNA, one strand shown. The method in brief: as §1

Another assay addresses T5, ELF3 (Homo sapiens, UniProt P78545 1-371).
T5 sequence: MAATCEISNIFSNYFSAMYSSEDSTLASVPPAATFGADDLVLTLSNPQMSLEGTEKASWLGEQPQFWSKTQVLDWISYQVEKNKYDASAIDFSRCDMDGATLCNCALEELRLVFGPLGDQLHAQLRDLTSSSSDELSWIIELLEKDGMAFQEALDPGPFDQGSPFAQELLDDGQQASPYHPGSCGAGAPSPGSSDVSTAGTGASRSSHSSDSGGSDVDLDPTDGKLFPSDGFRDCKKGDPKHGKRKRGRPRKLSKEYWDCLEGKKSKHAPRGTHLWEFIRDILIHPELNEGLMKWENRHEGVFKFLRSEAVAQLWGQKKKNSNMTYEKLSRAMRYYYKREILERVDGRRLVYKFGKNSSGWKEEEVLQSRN
The following applies: protein: recombinant; tags: N-terminal GST; dsDNA, one strand shown. A digest of the protocol: as §1

For a further assay, the target named is CRX (Homo sapiens, UniProt O43186 1-299). As to conditions: protein: recombinant; tags: N-terminal GST; dsDNA, one strand shown. The method in brief:
as §1

The next assay deals with ETV1 (Homo sapiens, UniProt P50549 1-477). The following applies: protein: recombinant; tags: N-terminal GST; dsDNA, one strand shown. The method in brief: as §1
A further assay deals with T6, ERF (Homo sapiens, UniProt P50548 1-548).
T6 sequence: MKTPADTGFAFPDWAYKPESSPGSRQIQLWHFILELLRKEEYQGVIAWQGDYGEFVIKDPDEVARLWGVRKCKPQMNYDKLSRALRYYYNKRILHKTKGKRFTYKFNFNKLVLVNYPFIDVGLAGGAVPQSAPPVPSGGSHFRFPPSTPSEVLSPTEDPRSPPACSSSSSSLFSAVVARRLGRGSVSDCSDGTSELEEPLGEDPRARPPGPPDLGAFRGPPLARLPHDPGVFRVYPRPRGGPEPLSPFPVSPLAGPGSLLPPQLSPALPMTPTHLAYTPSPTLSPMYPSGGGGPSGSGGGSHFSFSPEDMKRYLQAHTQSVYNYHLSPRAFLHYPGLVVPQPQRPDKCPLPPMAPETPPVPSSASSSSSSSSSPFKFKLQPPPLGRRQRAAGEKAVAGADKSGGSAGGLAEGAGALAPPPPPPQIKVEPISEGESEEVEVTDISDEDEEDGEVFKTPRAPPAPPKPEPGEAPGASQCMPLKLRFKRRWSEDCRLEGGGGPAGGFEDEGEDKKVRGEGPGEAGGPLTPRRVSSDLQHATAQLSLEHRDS
The following applies: protein: recombinant; tags: N-terminal GST; dsDNA, one strand shown. A digest of the protocol: as §1

For a further assay, the target named is T7, ETV3L (Homo sapiens, UniProt Q6ZN32 1-361).
T7 sequence: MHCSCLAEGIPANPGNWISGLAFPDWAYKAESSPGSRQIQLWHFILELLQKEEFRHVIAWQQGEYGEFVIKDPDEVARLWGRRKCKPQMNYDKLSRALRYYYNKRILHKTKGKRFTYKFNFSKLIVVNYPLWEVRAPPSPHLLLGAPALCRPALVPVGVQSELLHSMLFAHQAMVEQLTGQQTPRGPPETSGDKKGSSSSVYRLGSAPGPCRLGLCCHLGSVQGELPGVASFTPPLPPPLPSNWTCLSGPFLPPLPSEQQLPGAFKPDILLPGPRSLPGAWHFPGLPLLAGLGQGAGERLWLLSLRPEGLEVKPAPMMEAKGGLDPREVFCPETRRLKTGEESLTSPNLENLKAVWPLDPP
The following applies: protein: recombinant; tags: N-terminal GST; dsDNA, one strand shown. A digest of the protocol: as §1

A further assay concerns the target T8, ETS2 (Homo sapiens, UniProt P15036 1-469).
T8 sequence: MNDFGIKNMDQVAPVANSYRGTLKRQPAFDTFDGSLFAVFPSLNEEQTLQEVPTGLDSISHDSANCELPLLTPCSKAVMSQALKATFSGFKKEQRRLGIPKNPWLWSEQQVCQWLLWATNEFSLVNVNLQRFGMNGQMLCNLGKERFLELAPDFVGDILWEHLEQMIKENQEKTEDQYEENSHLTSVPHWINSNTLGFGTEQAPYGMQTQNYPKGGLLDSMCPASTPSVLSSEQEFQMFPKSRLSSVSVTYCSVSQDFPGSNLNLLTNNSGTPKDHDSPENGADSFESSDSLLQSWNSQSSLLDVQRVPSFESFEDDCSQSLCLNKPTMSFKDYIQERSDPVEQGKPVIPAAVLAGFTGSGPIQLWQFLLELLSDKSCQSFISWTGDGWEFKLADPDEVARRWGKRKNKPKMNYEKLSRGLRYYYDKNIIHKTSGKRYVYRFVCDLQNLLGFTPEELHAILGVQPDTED
As to conditions: protein: recombinant; tags: N-terminal GST; dsDNA, one strand shown. The method in brief:
as §1

The target in another assay is T9, SPDEF (Homo sapiens, UniProt O95238 1-335).
T9 sequence: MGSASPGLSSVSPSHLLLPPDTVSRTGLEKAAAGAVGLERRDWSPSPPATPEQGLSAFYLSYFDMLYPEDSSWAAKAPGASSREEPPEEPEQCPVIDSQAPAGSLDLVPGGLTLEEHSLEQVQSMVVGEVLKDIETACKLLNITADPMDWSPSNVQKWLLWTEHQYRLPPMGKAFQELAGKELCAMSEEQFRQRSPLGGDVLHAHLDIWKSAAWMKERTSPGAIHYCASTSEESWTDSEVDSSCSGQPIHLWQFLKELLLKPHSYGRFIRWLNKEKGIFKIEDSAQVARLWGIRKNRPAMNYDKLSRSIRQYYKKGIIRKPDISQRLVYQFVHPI
As to conditions: protein: recombinant; tags: N-terminal GST; dsDNA, one strand shown. The method in brief: as §1

The target of a further assay is T10, ETV7 (Homo sapiens, UniProt Q9Y603 1-341).
T10 sequence: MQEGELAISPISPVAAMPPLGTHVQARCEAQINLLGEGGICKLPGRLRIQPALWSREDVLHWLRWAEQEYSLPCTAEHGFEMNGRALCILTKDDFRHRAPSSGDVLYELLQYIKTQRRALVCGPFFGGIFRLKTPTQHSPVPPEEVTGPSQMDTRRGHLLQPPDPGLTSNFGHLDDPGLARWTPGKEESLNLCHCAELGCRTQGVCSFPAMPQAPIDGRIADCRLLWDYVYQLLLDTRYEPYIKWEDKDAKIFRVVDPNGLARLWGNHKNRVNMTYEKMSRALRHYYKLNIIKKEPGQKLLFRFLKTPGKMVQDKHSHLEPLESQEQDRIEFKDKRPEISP
The following applies: protein: recombinant; tags: N-terminal GST; dsDNA, one strand shown. A digest of the protocol:
as §1

In the next assay the target is T11, ELF5 (Homo sapiens, UniProt Q9UKW6-2 1-255).
T11 sequence: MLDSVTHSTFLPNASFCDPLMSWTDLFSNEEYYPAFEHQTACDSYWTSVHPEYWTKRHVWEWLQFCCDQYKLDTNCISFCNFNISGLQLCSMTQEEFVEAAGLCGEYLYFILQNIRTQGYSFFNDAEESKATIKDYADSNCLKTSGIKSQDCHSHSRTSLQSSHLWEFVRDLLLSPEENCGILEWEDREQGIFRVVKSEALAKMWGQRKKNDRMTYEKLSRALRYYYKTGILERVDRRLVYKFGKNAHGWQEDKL
As to conditions: protein: recombinant; tags: N-terminal GST; dsDNA, one strand shown. A digest of the protocol: as §1

For a further assay, the target named is T12, ETV3 (Homo sapiens, UniProt P41162-2 1-143).
T12 sequence: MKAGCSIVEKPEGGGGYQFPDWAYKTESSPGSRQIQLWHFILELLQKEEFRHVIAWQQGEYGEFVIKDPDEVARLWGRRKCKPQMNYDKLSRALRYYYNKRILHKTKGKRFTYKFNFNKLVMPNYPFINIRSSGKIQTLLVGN
The following applies: protein: recombinant; tags: N-terminal GST; dsDNA, one strand shown. A digest of the protocol: as §1

Chain of ETV1 (P50549 whole entry): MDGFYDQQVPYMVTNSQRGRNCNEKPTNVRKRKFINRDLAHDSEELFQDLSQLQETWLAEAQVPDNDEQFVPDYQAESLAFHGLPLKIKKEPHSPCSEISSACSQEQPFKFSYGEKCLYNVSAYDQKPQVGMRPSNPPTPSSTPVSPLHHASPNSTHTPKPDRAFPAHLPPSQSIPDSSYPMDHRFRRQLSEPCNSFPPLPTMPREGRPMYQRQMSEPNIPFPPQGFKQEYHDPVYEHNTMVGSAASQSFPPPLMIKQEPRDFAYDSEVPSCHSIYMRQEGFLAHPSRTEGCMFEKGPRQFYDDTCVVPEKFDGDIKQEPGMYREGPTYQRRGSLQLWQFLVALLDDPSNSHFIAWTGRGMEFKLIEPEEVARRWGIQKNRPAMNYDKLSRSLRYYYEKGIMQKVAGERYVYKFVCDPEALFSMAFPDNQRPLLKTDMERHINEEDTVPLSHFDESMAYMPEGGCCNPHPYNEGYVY
Chain of ELF4 (Q99607 whole entry): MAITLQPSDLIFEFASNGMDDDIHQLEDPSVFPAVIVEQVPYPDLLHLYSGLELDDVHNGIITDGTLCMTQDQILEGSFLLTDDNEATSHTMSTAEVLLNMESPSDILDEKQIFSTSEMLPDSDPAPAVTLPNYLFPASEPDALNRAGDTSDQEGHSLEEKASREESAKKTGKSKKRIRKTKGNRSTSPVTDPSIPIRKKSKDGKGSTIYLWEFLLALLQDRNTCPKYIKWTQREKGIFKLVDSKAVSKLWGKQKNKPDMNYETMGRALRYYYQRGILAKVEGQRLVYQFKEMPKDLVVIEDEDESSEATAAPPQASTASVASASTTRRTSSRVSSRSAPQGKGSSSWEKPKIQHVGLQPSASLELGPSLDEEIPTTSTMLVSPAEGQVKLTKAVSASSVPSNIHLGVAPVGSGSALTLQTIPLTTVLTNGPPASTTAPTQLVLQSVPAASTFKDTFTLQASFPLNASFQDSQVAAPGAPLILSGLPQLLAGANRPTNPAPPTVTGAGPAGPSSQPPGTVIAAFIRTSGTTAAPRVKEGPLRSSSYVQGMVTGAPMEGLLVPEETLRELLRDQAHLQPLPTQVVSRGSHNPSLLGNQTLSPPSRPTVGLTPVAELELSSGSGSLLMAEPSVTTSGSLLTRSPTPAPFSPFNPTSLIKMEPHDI
Chain of HSF1 (Q00613 whole entry): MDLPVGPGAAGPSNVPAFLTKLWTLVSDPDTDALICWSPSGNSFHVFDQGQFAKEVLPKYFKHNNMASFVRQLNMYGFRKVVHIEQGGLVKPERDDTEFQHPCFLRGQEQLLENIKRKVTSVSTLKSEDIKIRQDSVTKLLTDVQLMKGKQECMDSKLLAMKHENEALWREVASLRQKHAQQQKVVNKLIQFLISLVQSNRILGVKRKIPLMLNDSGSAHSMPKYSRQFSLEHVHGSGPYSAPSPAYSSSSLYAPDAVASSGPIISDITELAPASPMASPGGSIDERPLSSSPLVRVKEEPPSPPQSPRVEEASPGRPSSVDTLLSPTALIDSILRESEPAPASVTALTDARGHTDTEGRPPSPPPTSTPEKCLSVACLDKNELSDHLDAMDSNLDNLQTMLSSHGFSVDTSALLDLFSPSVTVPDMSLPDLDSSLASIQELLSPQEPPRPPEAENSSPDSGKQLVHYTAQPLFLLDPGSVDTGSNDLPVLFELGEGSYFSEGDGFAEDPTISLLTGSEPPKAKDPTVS
Chain of CRX (O43186 whole entry): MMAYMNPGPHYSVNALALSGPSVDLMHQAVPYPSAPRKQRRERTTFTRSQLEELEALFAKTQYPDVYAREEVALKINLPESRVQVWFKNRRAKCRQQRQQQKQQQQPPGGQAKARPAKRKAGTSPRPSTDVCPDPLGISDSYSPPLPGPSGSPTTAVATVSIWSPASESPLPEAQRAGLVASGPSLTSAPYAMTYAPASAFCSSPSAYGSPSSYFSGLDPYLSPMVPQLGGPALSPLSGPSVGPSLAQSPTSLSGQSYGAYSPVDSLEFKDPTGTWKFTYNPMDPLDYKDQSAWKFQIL
Chain of ETV5 (P41161 whole entry): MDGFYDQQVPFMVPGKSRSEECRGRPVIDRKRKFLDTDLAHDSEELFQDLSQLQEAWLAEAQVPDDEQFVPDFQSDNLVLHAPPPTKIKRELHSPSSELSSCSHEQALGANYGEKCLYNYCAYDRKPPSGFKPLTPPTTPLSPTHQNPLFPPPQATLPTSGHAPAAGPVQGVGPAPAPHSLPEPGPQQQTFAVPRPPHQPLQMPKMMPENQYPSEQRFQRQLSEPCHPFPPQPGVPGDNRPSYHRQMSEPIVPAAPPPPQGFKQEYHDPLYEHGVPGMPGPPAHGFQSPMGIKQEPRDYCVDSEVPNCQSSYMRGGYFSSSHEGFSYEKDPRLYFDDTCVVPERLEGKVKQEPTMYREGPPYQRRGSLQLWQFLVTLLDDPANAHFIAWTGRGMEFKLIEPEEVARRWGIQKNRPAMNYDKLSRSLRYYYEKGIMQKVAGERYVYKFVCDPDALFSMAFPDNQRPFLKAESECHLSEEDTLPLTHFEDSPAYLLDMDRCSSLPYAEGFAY

As for GGTCTT, the binding signal with FEV was 1.07 fold enrichment (6-mer frequency, TF over GST control); with ETV5, 1.14 fold enrichment (6-mer frequency, TF over GST control); with HSF1 it was 1.05 fold enrichment (6-mer frequency, TF over GST control); with SPIC, 1.02 fold enrichment (6-mer frequency, TF over GST control); in the assay with ELF4 it was 1.15 fold enrichment (6-mer frequency, TF over GST control); with ELK4, 1.11 fold enrichment (6-mer frequency, TF over GST control). Also, the binding signal in the assay with ETV2 was 1.08 fold enrichment (6-mer frequency, TF over GST control); with ELF3, 1.04 fold enrichment (6-mer frequency, TF over GST control); in the assay with CRX, 1.15 fold enrichment (6-mer frequency, TF over GST control); with ETV1 it was 1.11 fold enrichment (6-mer frequency, TF over GST control); with ERF, 1.22 fold enrichment (6-mer frequency, TF over GST control); with ETV3L, 1.07 fold enrichment (6-mer frequency, TF over GST control). For the same sequence, the binding signal with ETS2 is 1.23 fold enrichment (6-mer frequency, TF over GST control); with SPDEF, 1.12 fold enrichment (6-mer frequency, TF over GST control); in the assay with ETV7, 1.19 fold enrichment (6-mer frequency, TF over GST control); in the assay with ELF5 it was 1.2 fold enrichment (6-mer frequency, TF over GST control); with ETV3, 1.16 fold enrichment (6-mer frequency, TF over GST control).
